Bioassay records as filed in PubChem BioAssay.
Cav3 T inh – human Cav3.2 channel inhibition, primary screen. O95180. Cav3.2-expressing cells, Fluo-4 calcium fluorescence FDSS; stronger effect = lower value. B-score at 10 µM. 100,000 tested, 4% active. AID 449739;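 active = single-dose well whose peak fluorescence ratio is a statistical outlier from its plate by either plate-standardised score or position-corrected B-score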
Pyk2 oligo antag – Pyk2 (human) oligomerization antagonism; Q293 cells, Pyk2 FERM NanoBiT luminescence; stronger effect = lower value; z-score (the deposit names both 25 µM and 10 µM); 99,000 tested, 0.83% active;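 active = Z-score of -3 or lower, scaled per plate to the spread of control and sample wells; inactive = z-score above -3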;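 also: negative z-score means lost luminescence so less FERM oligomerization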
PostGolgi yeast – growth inhibition of a yeast mutant, post-Golgi transport screen; AID 739; inhibition, % at 10 µM; post-Golgi transport phenotypic cell assay; 98,000 tested, 0.9% active;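 also: yeast cells grown in 1536-well plates; yeast grown about 18 h at 30C before absorbance read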
PostGolgi ctrl – inhibits growth of the yeast control strain; efflux-deficient yeast background strain, growth absorbance A615, 16 h; inhibition, % at 10 µM; 98,000 tested, 5% active; AID 738
Active calls of the source: *. Hits are enriched below; roughly 8% of the tested compounds scored in any of these assays. Rule as the data show it, unless noted: active = inhibition above about 30%; inactive = the rest.

How did Cc1noc(C)c1CSc1nnc2cc(C)c3ccccc3n12 do in these assays?
Cav3 T inh: 2.13

How did O=S(=O)(c1cccc2nsnc12)N1CCCC1 do in these assays?
Cav3 T inh: 0.726; Pyk2 oligo antag: 0.41; PostGolgi yeast: 1.6; PostGolgi ctrl: 2.9

How did CCOC(=O)C1=C(c2ccccc2)N(C)C(=O)NC1c1ccc(OC(F)F)c(OC)c1 (stereo not given) do in these assays?
Cav3 T inh: -8.58*; Pyk2 oligo antag: -2.99; PostGolgi yeast: -0.7; PostGolgi ctrl: 8.3

What do the screens show for `COc1ccc(Cl)cc1N(C)C(=O)CCc1nc(-c2ccc(C)cc2)no1`?
Cav3 T inh: -5.72*; Pyk2 oligo antag: -2.6; PostGolgi yeast: -2.8; PostGolgi ctrl: 33.0*

Results for C=CCn1c(CCNC(=O)c2ccccc2F)nnc1SCC(=O)Nc1nc(C)cs1 ?
Pyk2 oligo antag: 1.84; PostGolgi yeast: -3.8; PostGolgi ctrl: -1.5

How did Cc1ncc(C[n+]2csc(CCOC(=O)CC3C4CC5CC(C4)CC3C5)c2C)c(N)n1 (stereo not given) do in these assays?
Cav3 T inh: -0.376; Pyk2 oligo antag: 0.83; PostGolgi yeast: 1.6; PostGolgi ctrl: 12.3

How did COC(=O)C1=C(Nc2ccc(C)cc2)C=C(C)C(C(=O)OC)C1c1ccc(OC)cc1 (stereo not given) do in these assays?
Cav3 T inh: -4.11*; Pyk2 oligo antag: -1.84

What do the screens show for `COc1ccc(C(=O)Nc2ccc(Cl)c(Cl)c2)c(OC)n1`?
Cav3 T inh: -0.589; Pyk2 oligo antag: -0.5; PostGolgi yeast: 0.2; PostGolgi ctrl: 5.7

What do the screens show for `CCOc1ccccc1C(=O)N(Cc1cccs1)C1CCS(=O)(=O)C1` (stereo not given)?
Cav3 T inh: 0.169; Pyk2 oligo antag: 0.55; PostGolgi yeast: -1.4; PostGolgi ctrl: -1.8

Results for CC12CC(NC(=O)N1c1cccc(C(=O)N3CCN(c4ccccc4)CC3)c1)c1ccccc1O2 (stereo not given) ?
Cav3 T inh: -5.4*; Pyk2 oligo antag: -0.1; PostGolgi yeast: 2.8; PostGolgi ctrl: 1.0

What do the screens show for `CCOc1ccccc1OCCCCCc1c(C)n[nH]c1C`?
Cav3 T inh: -3.6*; Pyk2 oligo antag: -0.28; PostGolgi yeast: -6.0; PostGolgi ctrl: 11.8

What do the screens show for `O=C(N/N=C/c1ccc2cccc(OCc3ccccc3)c2n1)c1ccc(Br)cc1`?
Cav3 T inh: -3.97*; Pyk2 oligo antag: -2.4; PostGolgi yeast: -9.5; PostGolgi ctrl: 7.9

How did O=C(Nc1ccc(F)cc1)N1CCN(c2ccc3nnc(-c4ccc(F)cc4)n3n2)CC1 do in these assays?
Cav3 T inh: 1.31; PostGolgi yeast: 6.8; PostGolgi ctrl: 1.1

Results for COC(=O)C(CCCCNC(=O)OCc1ccccc1)NC(=O)CN (stereo not given) ?
Cav3 T inh: 0.699; Pyk2 oligo antag: 0.13; PostGolgi yeast: 32.1*; PostGolgi ctrl: 7.2

How did N#C/C(C(=O)Oc1ccccc1)=C1/Nc2ccccc2-c2ccccc21 do in these assays?
Cav3 T inh: -1.27; Pyk2 oligo antag: -0.02; PostGolgi yeast: 10.2; PostGolgi ctrl: 5.0

What do the screens show for `CN1C(C(=O)NCc2cccc(Br)c2)CC2Cn3c(nc4cc5ccccc5cc43)C21` (stereo not given)?
Cav3 T inh: -0.416

How did CC(=O)Nc1ccccc1-c1nc2ccc(C(=O)N3CCN(c4cccc(C)c4)C(C)C3)cc2[nH]c1=O (stereo not given) do in these assays?
Cav3 T inh: -0.335; PostGolgi yeast: 1.5; PostGolgi ctrl: 1.3

How did CCCCC(c1nnnn1CC1CCCO1)N1CCN(c2cccc(C)c2C)CC1 (stereo not given) do in these assays?
Cav3 T inh: -5.85*; Pyk2 oligo antag: -2.4; PostGolgi yeast: -0.8; PostGolgi ctrl: 10.9

Results for O=C(Nc1nc2ccc(Cl)cc2s1)c1ccc(Br)o1 ?
Cav3 T inh: -3.57*; Pyk2 oligo antag: -1.66; PostGolgi yeast: 0.5; PostGolgi ctrl: 7.5

Results for Cc1ccccc1OCc1nnc2c3cnn(C)c3ncn12 ?
Cav3 T inh: 0.237; Pyk2 oligo antag: 0.36; PostGolgi yeast: -9.0; PostGolgi ctrl: 34.2*

What do the screens show for `Cc1nc2ccc(NC(=O)N3CCOCC3)cc2s1`?
Cav3 T inh: -3.16; Pyk2 oligo antag: -0.79; PostGolgi yeast: 14.7; PostGolgi ctrl: 0.8

How did CC(C)OC(=O)CSc1nnc(-c2ccc(Cl)cc2)n1N do in these assays?
Cav3 T inh: 0.123; Pyk2 oligo antag: 0.74; PostGolgi yeast: 34.9*; PostGolgi ctrl: -6.7

What do the screens show for `CCNC(=O)c1ccc(-n2nc(C(F)(F)F)c3c2CCCC3)cc1`?
Cav3 T inh: -3.85; Pyk2 oligo antag: -0.68; PostGolgi yeast: -1.2; PostGolgi ctrl: 9.3

How did CCC(=O)Nc1ccc(S(=O)(=O)Nc2cccc(C)c2)cc1OC do in these assays?
Cav3 T inh: -0.269; Pyk2 oligo antag: -0.03; PostGolgi yeast: -6.7; PostGolgi ctrl: 25.3

How did O=C(CCn1c(=O)c2ccccc2n(Cc2cccc([N+](=O)[O-])c2)c1=O)N1CCc2ccccc2C1 do in these assays?
Pyk2 oligo antag: 0.78

How did Cc1ccc(-c2nn(CC(=O)N(C)C)c(=O)c3ccccc23)cc1S(=O)(=O)N(C)C do in these assays?
Cav3 T inh: -0.762; Pyk2 oligo antag: 1.16; PostGolgi yeast: -2.6; PostGolgi ctrl: 14.3

Results for Cc1ccc(Cl)cc1N1CCN(S(=O)(=O)c2ccc3c(c2)OCCO3)CC1 ?
Cav3 T inh: -5.22*; Pyk2 oligo antag: -4.2*; PostGolgi yeast: 2.1; PostGolgi ctrl: 19.1

How did Cc1cccc(OCCCSc2nc3ccccc3[nH]2)c1 do in these assays?
Cav3 T inh: -8.07*; Pyk2 oligo antag: 0.69; PostGolgi yeast: 2.5; PostGolgi ctrl: 33.6*

Results for CCOC(=O)C1=NN(C(=O)Nc2ccc(OC)cc2)C2C(=O)N(c3cccc(C(F)(F)F)c3)C(=O)C12 (stereo not given) ?
Cav3 T inh: -0.77; Pyk2 oligo antag: -0.06; PostGolgi yeast: 2.5; PostGolgi ctrl: 11.3

How did Cc1csc2ncc(C(=O)Nc3ccon3)c(=O)n12 do in these assays?
Cav3 T inh: -1.1; Pyk2 oligo antag: 0.04; PostGolgi yeast: 2.3; PostGolgi ctrl: 41.0*

What do the screens show for `CCc1ccc(N(CC(=O)Nc2nc3ccc(C)cc3s2)S(=O)(=O)c2c(C)noc2C)cc1`?
Cav3 T inh: -2.49; PostGolgi yeast: 2.4; PostGolgi ctrl: 32.5*

Results for CN(CC(CC(=O)Nc1nncs1)c1ccccc1)S(=O)(=O)c1ccc(Br)cc1 (stereo not given) ?
Cav3 T inh: -9.53*; PostGolgi yeast: 1.4; PostGolgi ctrl: 9.8

What do the screens show for `O=C(CSc1nc2ccccc2c(=O)n1-c1ccc(F)cc1)NCc1ccco1`?
Cav3 T inh: -0.971; Pyk2 oligo antag: 0.86; PostGolgi yeast: -1.8; PostGolgi ctrl: 3.0

Results for O=C(CSc1nc2ccccc2c(=O)n1Cc1ccco1)c1ccccc1 ?
Cav3 T inh: -2.18; Pyk2 oligo antag: 1.02; PostGolgi yeast: -3.9; PostGolgi ctrl: 31.3*

What do the screens show for `O=c1c2ccccc2sc2nc(C3CCCCC3)n(Cc3ccco3)c(=O)c12`?
Pyk2 oligo antag: -0.49; PostGolgi yeast: 46.9*; PostGolgi ctrl: 50.1*

How did CCOC(=O)C1=C(CC)Nc2ccccc2N=C1NC(=O)Nc1ccccc1OC do in these assays?
Cav3 T inh: -0.568; Pyk2 oligo antag: -1.66; PostGolgi yeast: 8.1; PostGolgi ctrl: 37.3*

How did CO/N=C/NC(=O)NOCc1c(Cl)cccc1Cl do in these assays?
Cav3 T inh: -0.398; Pyk2 oligo antag: 1.11; PostGolgi yeast: 0.5; PostGolgi ctrl: 31.5*
